# USP17 block: blocks human USP17 ubiquitin-rhodamine cleavage. AID 1645855. 6.5% of 47,000 active. purified USP17, Ub-rhodamine cleavage fluorescence, 3 h. A8MUK1. inhibition, % at 50 µM
# USP8 inh: human USP8 deubiquitinase inhibition; P40818; purified USP8, Ub-rhodamine cleavage fluorescence, 30 min; inhibition, % at 20 µM; 4.2% of 47,000 active
# Target sequence (P40818 whole entry, looked up): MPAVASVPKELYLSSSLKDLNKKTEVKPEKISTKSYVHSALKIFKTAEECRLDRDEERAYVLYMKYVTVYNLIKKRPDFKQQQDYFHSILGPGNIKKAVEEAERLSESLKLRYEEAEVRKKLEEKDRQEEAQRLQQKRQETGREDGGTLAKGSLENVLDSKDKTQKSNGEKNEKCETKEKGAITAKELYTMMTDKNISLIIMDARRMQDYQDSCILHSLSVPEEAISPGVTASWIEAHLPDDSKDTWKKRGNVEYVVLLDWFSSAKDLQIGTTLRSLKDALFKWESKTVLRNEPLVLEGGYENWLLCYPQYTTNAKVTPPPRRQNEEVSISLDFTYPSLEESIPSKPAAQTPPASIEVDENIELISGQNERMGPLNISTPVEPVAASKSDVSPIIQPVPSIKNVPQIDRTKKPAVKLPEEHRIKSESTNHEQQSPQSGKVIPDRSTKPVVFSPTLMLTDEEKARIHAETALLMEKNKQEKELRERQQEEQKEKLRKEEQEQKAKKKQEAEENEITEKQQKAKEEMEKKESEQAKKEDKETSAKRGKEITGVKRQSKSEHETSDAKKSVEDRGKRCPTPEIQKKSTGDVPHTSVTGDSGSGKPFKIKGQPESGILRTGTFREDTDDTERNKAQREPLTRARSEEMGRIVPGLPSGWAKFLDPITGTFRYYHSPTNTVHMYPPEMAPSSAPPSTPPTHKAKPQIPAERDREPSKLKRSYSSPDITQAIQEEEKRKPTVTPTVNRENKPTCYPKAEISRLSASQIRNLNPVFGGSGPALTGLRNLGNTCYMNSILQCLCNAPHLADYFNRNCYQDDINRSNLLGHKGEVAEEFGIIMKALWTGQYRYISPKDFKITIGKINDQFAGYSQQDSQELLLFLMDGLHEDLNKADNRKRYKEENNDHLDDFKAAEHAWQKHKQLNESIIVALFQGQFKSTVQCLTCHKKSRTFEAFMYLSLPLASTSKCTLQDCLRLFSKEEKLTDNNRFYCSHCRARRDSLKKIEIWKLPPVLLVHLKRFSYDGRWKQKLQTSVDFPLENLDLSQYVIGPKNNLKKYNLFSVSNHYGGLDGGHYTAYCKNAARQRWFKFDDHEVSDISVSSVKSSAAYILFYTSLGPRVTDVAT
# USP28 inh: human USP28 deubiquitinase inhibition | purified USP28, Ub-rhodamine cleavage fluorescence, 30 min | 3% of 47,000 active | Q96RU2 | AID 1645857 | inhibition, % at 25 µM
# USP30 inh: inhibitors of human USP30 deubiquitinase; Q70CQ3; purified USP30, Ub-rhodamine cleavage fluorescence; inhibition, % at 25 µM; 5.3% of 47,000 active; AID 1645860
# An asterisk follows results filed as active; / = not tested or not shown. Hits are enriched below; roughly 13% of the tested compounds scored in any of these assays. Cut-off read from the data, not from the text of the source: active = inhibition above about 30%; inactive = the rest.
SMILES,USP17 block,USP8 inh,USP28 inh,USP30 inh
Cc1cc(Nc2cccc(C)c2C)n2nc(-c3cccnc3)nc2n1,25.5,23.7,15.7,3.8
COc1ccc(C2CC(=O)C3=C(C2)Nc2ccccc2N(C(C)=O)C3c2ccco2)cc1OC (stereo unspecified),-4.8,-4.8,-7.8,-6.3
O=C(/C=C/c1ccc(OCc2cccc(Cl)c2)cc1)NC1CCCC1,35.9*,15.9,13.9,21.6
N#Cc1ccc(-c2nc(-c3cn(Cc4cccc(F)c4)nn3)no2)cc1,35.8*,6.2,0.0,-32.3
CN(c1cccc(Cl)c1)S(=O)(=O)c1cccc(C(=O)OCC(=O)N(Cc2ccccc2)C(C)(C)C)c1,0.0,2.4,5.3,6.0
Cn1c(=O)c2cc(C(=O)Nc3ccc(F)cc3)cnc2n(C)c1=O,52.6*,5.4,1.3,4.8
Cc1ccc(NC(=O)c2cc(-c3cccnc3)n[nH]2)cc1F,39.9*,99.0*,34.4*,48.6*
COc1ccccc1-n1cc(C(=O)c2cc(F)ccc2O)cc(C(C)=O)c1=O,-30.3,32.9*,-112.9,-276.0
O=C(c1cc(-c2csc(-c3cnccn3)n2)n2ccccc12)N1CCOCC1,-72.7,-72.2,-61.6,-205.2
COC(=O)c1c(OC)cc2c(c1C)Oc1c(Cl)c(O)c(Cl)c(C)c1C(=O)O2,15.9,-4.0,21.2,30.5*
O=C(Nc1ccc2cn[nH]c2c1)C1CN(C(=O)c2ccc3c(c2)OCO3)C1,2.9,-35.1,-0.8,-5.4
CC1CCN(C(=O)c2csc(S(=O)(=O)NC3CC3)c2)CC1,13.9,23.1,13.6,17.8
O=C(Nc1ccc(N2CCN(c3ccccc3)C2=O)nc1)C1CCCC1,2.1,16.7,-2.1,0.3
COc1ccc(Sc2cc(CS(=O)(=O)c3ccccc3)nc(C)n2)cc1,/,15.6,22.1,29.4
Cc1cccc(C)c1NC(=O)c1nc(SCc2ccccc2F)ncc1Cl,29.4,8.2,17.4,25.9
Cc1cccc(C(C)C)c1NC(=O)Cn1c(COc2ccccc2)nc2ccccc21,/,28.1,3.2,21.5
O=C(Cc1cccc2ccccc12)NCc1ccc(F)cc1,-1.5,-12.9,-5.2,-8.5
Cc1ccc(NC(=O)C2CCN(C(=O)c3cc(-c4ccncc4)n[nH]3)CC2)cc1Cl,62.7*,17.2,37.0*,63.1*
O=C(NC1CCCCC1)C1CCN(c2ccc(N3CCCCC3)nn2)CC1,0.0,0.1,0.6,8.9
CN1CC2(CCN(Cc3ccccc3)CC2)COc2ccccc2S1(=O)=O,-6.6,-7.0,-9.4,-22.8
O=C(NCCCN1CCCC1)c1cccc(Cl)c1,-11.3,-44.3,-8.5,-9.6
NC(=O)CC[C@H](NC(=O)[C@H](Cc1ccccc1)NC(=O)[C@H](Cc1ccccc1)n1c(=O)[nH]c2ccccc2c1=O)C(=O)O,7.2,-24.5,12.0,21.4
COc1ccc(C(=O)Nc2cnc(N3CCCCC3)nc2)cc1,-12.6,-12.1,38.3*,-30.5
O=c1cc(-c2ccc(F)cc2)oc2ccc(F)cc12,30.6*,7.2,-9.8,-0.3
COc1ccc(-c2c(C)nc3c(-c4ccsc4)cnn3c2N)cc1,6.3,31.5*,9.4,19.1
SMILES,USP17 block,USP8 inh,USP28 inh,USP30 inh
O=c1[nH]c(NC2CCN(Cc3nnnn3Cc3ccc4c(c3)OCO4)CC2)nc2c1CCCC2,0.2,-1.4,8.0,38.3*
CN1C(=O)N(CC(=O)N2CCCC2c2cncc(-n3ccnc3)n2)C(=O)C12CCCCC2 (stereo unspecified),11.2,35.6*,6.0,16.7
O=C(O)c1ccccc1C(=O)Nc1ccc(SC(C(=O)Nc2ccccc2F)c2ccccc2)cc1 (stereo unspecified),-3.2,5.8,3.5,18.9
Cc1ccccc1Cn1nnc2c(=O)n(Cc3nc(-c4ccccc4)no3)cnc21,-4.1,-2.1,-4.3,-31.9
Nc1cc(C2CCN(C(=O)CCCc3ccccc3)CC2)no1,-1.4,-4.6,/,/
COc1ccc2nc(N3CC(C(=O)N4CCC5(CC4)OCCO5)C3)sc2c1,-7.9,-36.4,-0.1,-1.0
CC(C)(C)c1nc(NCc2ccco2)c2nnn(Cc3ccccc3Cl)c2n1,-8.9,-7.0,/,/
CCOc1ccccc1NC(=O)C1CC(=O)Nc2nc3ccccc3n21 (stereo unspecified),24.2,39.3*,4.1,25.6
CC(C)Oc1ccc(C(=O)Nc2cccc(S(=O)(=O)N3CCCC3)c2)cc1,19.1,11.2,63.0*,25.4
Cc1ccc(Cn2cc(-c3noc(-c4ccco4)n3)nn2)cc1,-1.4,-3.9,5.6,-9.0
O=C(NCc1cccc(Cl)c1)c1sc2ncccc2c1-n1cccc1,16.4,-51.8,31.5*,-56.7

# Assay outcomes from PubChem.
